Screening data from PubChem.
CYP2C9 inh – blocks human cytochrome P450 2C9; CYP2C9 Supersomes, luciferin-H conversion, luminescence; 20% of 96,000 active; inhibition, % at 5 µM; P11712;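 active = blocking of liver enzyme CYP2C9 beyond about 50% at 5 µM, limit read from the data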
CYP2C19 activ – increases human CYP2C19 enzyme activity. 96,000 tested, under 10 active. recombinant CYP2C19, luciferin-H EGE luminescence; stronger effect = higher value; 0 = fully inhibited enzyme, 1 = untreated enzyme. activation factor at 5 µM. P33261;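 active = activation factor of at least 2 at 5 µM in the primary screen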;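 also: 0 = wells with 2.5 mM tranylcypromine and 1 = vehicle-only wells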
Target sequence (P33261 whole entry, looked up): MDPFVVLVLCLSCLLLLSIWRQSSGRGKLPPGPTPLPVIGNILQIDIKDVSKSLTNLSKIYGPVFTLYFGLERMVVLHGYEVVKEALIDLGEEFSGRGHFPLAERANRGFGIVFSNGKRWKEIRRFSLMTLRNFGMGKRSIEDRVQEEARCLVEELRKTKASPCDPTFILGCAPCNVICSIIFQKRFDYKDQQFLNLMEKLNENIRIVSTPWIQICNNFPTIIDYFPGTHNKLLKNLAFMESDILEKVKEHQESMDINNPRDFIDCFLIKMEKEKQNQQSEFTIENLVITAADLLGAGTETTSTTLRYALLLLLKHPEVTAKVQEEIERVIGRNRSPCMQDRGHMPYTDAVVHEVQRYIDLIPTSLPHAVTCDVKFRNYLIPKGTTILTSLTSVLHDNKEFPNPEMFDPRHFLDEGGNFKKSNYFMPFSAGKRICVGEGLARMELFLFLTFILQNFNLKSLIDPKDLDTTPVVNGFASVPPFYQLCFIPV
sEH act – soluble epoxide hydrolase (human) activation | P34913 | purified human sEH enzymatic activity, activator screen | activation, % at 2 µM | 0.04% of 91,000 active | AID 717; in the data active = activation above about 37%
CYP2C19 inh – human CYP2C19 inhibition; CYP2C19 Supersomes, luciferin-H EGE luminescence, 30 min; inhibition, % at 5 µM; P33261; 21% of 96,000 active;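 active = CYP2C19 inhibition above a set limit at 5 µM in the primary screen, cut at about 50% in these data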;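 also: plate controls were negative control wells for no effect and 2.5 mM tranylcypromine positive control for full effect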
sEH inhibitor – inhibitors of human soluble epoxide hydrolase. P34913. recombinant human sEH enzymatic activity assay. inhibition, % at 2 µM. 0.34% of 91,000 active. AID 707; in the data active = inhibition above about 80%
CYP2C9 activ – CYP2C9 (human) activation | 1.4% of 96,000 active | recombinant CYP2C9, luciferin-H conversion, luminescence; stronger effect = higher value; factor 1 = untreated enzyme, 0 = blocked | activation factor at 5 µM | P11712;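 active = activation factor of 2 or more for CYP2C9 at a 5 µM dose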;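 also: 0 = sulfaphenazole-blocked wells and 1 = vehicle-only wells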
* = called active by the depositor; . = no result given. The list is not random: actives were taken first. Their share in the collection is about 27%.

SMILES	CYP2C9 inh	CYP2C19 activ	sEH act	CYP2C19 inh	sEH inhibitor	CYP2C9 activ
COc1ccccc1OCCSc1nnc(C)n1-c1ccccc1	-41.9	0.2	5.7	77.4*	-6.0	1.4
Cc1ccc2c(c1)nnn2C1CCN(S(=O)(=O)c2ccc(C(=O)N(C)C3CCCCC3)cc2)CC1	-4.9	1	.	-0.7	.	1
CC1CCCN(C(=O)c2cc(F)c(F)cc2Cl)C1 (centres undefined)	-12.3	1	-6.3	1.9	11.1	1.1
CCN(CC)C(=O)c1sc(NC(=O)c2ccc(C)c([N+](=O)[O-])c2)c(C#N)c1C	2.5	1	4.8	1.1	-2.2	1
Cc1cc(NC(=O)C2CCCCC2C(=O)O)no1 (centres undefined)	-21.8	1.1	-3.4	-13.9	1.6	1.2
CSc1nc2nc(-c3ccccc3)cc(C(F)(F)F)n2n1	31.0	0.9	4.2	14.6	0.9	0.7
Cc1ccc(C(=O)/C=C/c2cn(CN3CCN(C)CC3)c3ccccc23)cc1	79.2*	0.7	-3.7	31.8	0.9	0.2
Cc1ccc(C)c(N2CCN(C(=O)CNS(=O)(=O)c3cccs3)CC2)c1	50.2*	0.5	3.2	54.2*	-6.2	0.5
COCCNC(=O)CSc1nc2cc3c(cc2c(=O)n1Cc1ccco1)OCO3	53.3*	0.1	-2.8	93.3*	5.5	0.5
Cc1noc(C)c1COc1ccc(C(=O)OCC(=O)NC23CC4CC(CC(C4)C2)C3)cc1	45.3	0.7	-37.1	26.0	36.9	0.5
O=C(C(Cc1ccccc1)n1cccc1)N1CCc2ccccc21 (centres undefined)	19.1	0.9	.	6.7	.	0.8
CCc1ccc(N(C(C)=O)C2C=CS(=O)(=O)C2)cc1 (centres undefined)	12.0	0.7	-8.0	26.6	4.8	0.9
O=C(OCCN1CCCC1=O)c1cncc(Br)c1	-7.2	1	-10.8	-0.5	10.7	1.1
COC(=O)CC1=C(C(=O)OC)C(c2cccs2)C(C#N)=C(N)O1 (centres undefined)	13.2	0.6	-1.9	41.3	3.5	0.9
CC(=O)Nc1c(O)nc(SCC(=O)Nc2c(C)cccc2C)[nH]c1=O	0.0	1.1	-9.8	-8.2	12.2	1
CCOC(=O)/C=c1\s/c(=C\c2c(OC)ccc3ccccc23)c(=O)n1CC(=O)NCC1CCCO1 (centres undefined)	40.8	0.4	-5.4	56.6*	7.1	0.6
COc1cccc(-c2ccc(-c3noc(-c4ccccc4F)n3)c(OC)n2)c1	61.0*	0.8	-2.5	17.1	0.6	0.4
CCc1nc2ccccc2c(NC(=O)CN2CCC(C)CC2)c1C	0.3	0.9	0.3	6.0	-0.9	1
C=C(C)Cn1c(SCC(=O)O)nnc1-c1ccc(OC)cc1	-13.2	1.1	-0.8	-14.7	-1.1	1.1
COc1ccc(CCCC(=O)NC2CCCCC2C)c(C)c1 (centres undefined)	-35.8	0.7	-47.7	28.4	47.7	1.4
Cc1ccc2c(c1)NC(=O)C(CC(=O)N(C)Cc1ccccc1)O2 (centres undefined)	-7.5	0.6	-3.4	38.2	4.0	1.1
CC(C)Oc1cccc(C(=O)Nc2ccccc2N2CCOCC2)c1	58.7*	0.6	-12.4	37.7	11.4	0.4
O=C(NCCCn1ccnc1)Nc1ccc(Cl)c(Cl)c1	100.1*	0.2	-14.9	76.1*	16.1	0
CCCNS(=O)(=O)c1ccc(OCC(=O)NCCCOC)cc1	.	.	1.3	.	1.6	.
CCOC(=O)c1c(C)[nH]c(C)c1C(=O)COC(=O)CNC(=O)c1ccc(OCC)cc1	25.5	0.5	15.3	53.4*	-15.1	0.7
SMILES	CYP2C9 inh	CYP2C19 activ	sEH act	CYP2C19 inh	sEH inhibitor	CYP2C9 activ
O=C(O)CCCCCNC(=O)c1cccc(Br)c1	3.7	1.1	-10.3	-7.4	11.5	1
COC(=O)C(C)NS(=O)(=O)c1ccc(NC(C)=O)cc1 (centres undefined)	13.8	0.9	-2.8	14.3	5.7	0.9
CCOC(=O)N1CCN(S(=O)(=O)c2ccc3c(c2)CCN3C(=O)C2CC2)CC1	-1.7	0.8	.	17.9	.	1
O=C(CN1CCN(c2ncccn2)CC1)Nc1ccccc1-n1cccc1	78.9*	0.1	.	94.9*	.	0.2
COc1ccccc1NC(=O)Nc1ccnn1Cc1cccs1	29.5	0.4	11.1	63.0*	-12.7	0.7
COc1ccc(CN(Cc2nc3ccccc3c(=O)[nH]2)C(=O)NC2CCCCC2)cc1	40.4	0.5	16.9	47.1	-15.2	0.6
Cc1cc(C(=O)COC(=O)C2=NNC(=O)CC2)c(C)n1-c1cccc(C(F)(F)F)c1	81.0*	0.2	-4.4	78.4*	4.2	0.2
O=C(c1cccc(Cl)c1)N1CCCC(c2ccc(Cl)cc2)=N1	48.1	0.4	-5.0	61.7*	4.0	0.5
Clc1ccccc1-c1ccc(CN2CCN(c3ccccc3)CC2)o1	64.4*	0.3	-2.0	74.3*	2.9	0.4
Cc1cccc(NC(=O)c2ccccc2OCC(=O)c2ccccc2)c1	72.6*	0.4	-7.7	57.7*	9.7	0.3
COc1cc(NC(=O)c2ccco2)c(C(=O)OCC(=O)Nc2ncc(Cl)cc2Cl)cc1OC	9.3	1	-3.1	4.4	2.9	0.9
Cn1c2c(c(=O)n(C)c1=O)C1(C(=O)Nc3ccccc31)C(C#N)=C(N)O2 (centres undefined)	12.9	1	0.3	0.5	-3.4	0.9
O=C(c1cccc(F)c1)N1CCc2ccccc2C1	9.3	0.3	-6.9	69.8*	6.2	0.9
CCOC(=O)N1CCC(N2Cc3cccc(C(=O)NCc4ccc(C)cc4)c3C2=O)CC1	70.1*	0.8	21.0	24.7	-22.9	0.3
CCOCCCNC(=O)C1CCCN1C(=O)NC1CCCCC1 (centres undefined)	1.3	1	4.5	-3.2	-5.6	1
Cc1ccc(C)c(N2CCN(C(=O)CCS(=O)(=O)c3cccc4nonc34)CC2)c1	73.4*	0.4	.	61.8*	.	0.3
Cc1ccc(-n2ncc3c(=O)n(CC(=O)N4CCN(c5ccccc5F)CC4)cnc32)cc1C	.	.	-5.5	.	10.1	.
O=C(CSc1nnc(SCC(=O)c2ccco2)s1)c1ccco1	6.8	1.1	1.6	-11.0	-2.8	0.9
CCCOC(=O)NC(CC)COC(=O)Nc1cc(C)ccc1C (centres undefined)	24.6	0.3	17.5	69.9*	-15.1	0.8
Cc1ccccc1-n1nc2c(c1NC(=O)c1ccc(S(=O)(=O)N(C)C)cc1)CSC2	4.4	1.1	7.3	-13.2	-8.7	1
Cc1sc2ncn(CC(=O)OC(C)C)c(=O)c2c1C	41.0	0.3	-0.8	67.2*	2.0	0.6
CCn1c(CNC(=O)c2ccco2)nnc1SCC(=O)Nc1cc(C(F)(F)F)ccc1Cl	1.5	0.7	16.4	31.7	-18.8	1
COc1cc(S(=O)(=O)N2CCCCCC2)c(OC)cc1Br	74.7*	0	.	96.3*	.	0.3
O=C(NCCN1CCOCC1)Nc1ccccc1	13.7	1	1.6	2.5	-0.6	0.9
O=C(c1ccc(F)cc1F)N1CCN(c2ncccn2)CC1	-3.0	0.6	2.8	43.5	-0.9	1
COc1ccc2[nH]c(=O)c(NC(N)=S)nc2c1	17.2	0.7	-10.8	34.5	8.1	0.8
Cc1ccc(NC(=O)CCc2c(C)nc3ncnn3c2C)nc1	15.0	1.1	-13.3	-6.0	11.7	0.8
